# Measured values from PubChem BioAssay (NCATS).
# Records with an inconclusive call do not appear. The source made the active and inactive calls. Unless noted, no rule for the calls is given here.
# How the values were obtained:
# [1] = qHTS profiling of the MIPE4 collection as inhibitors of Plasmodium falciparum (3D7) proliferation (AID 743344);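 also: scaled between DMSO vehicle wells and 0.29 µM artemisinin as full inhibition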; conditions: P. falciparum 3D7 in erythrocytes, SYBR Green DNA fluorescence, 72 h; at 28.5 µM unless noted
# Outline: (§1)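 Parasite DNA was quantified by SYBR Green I fluorescence (ex 485, em 535 nm) after overnight lysis in saponin/Triton buffer at room temperature. Cultures at 0.3% parasitemia and 2.5% hematocrit were first exposed to compound for 72 h at 37 C; signals were normalised to artemisinin (0.29 uM) and vehicle wells.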
# [2] = qHTS profiling of the MIPE4 collection as inhibitors of Plasmodium falciparum (DD2) proliferation (AID 743345); conditions: P. falciparum Dd2 in erythrocytes, SYBR Green DNA, 72 h; at 28.5 µM unless noted
# Outline: as §1
# [3] = qHTS profiling of the MIPE4 collection as inhibitors of Plasmodium falciparum (DD2) proliferation (Rep 2) (AID 743346); conditions: P. falciparum Dd2 in erythrocytes, SYBR Green DNA, 72 h; at 28.5 µM unless noted
# Outline: as §1
# [4] = qHTS profiling of the MIPE4 collection as inhibitors of Plasmodium falciparum (HB3) proliferation (AID 743347);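 also: plate controls were DMSO vehicle wells for no effect and artemisinin wells for full effect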; conditions: P. falciparum HB3 in erythrocytes, SYBR Green DNA, 72 h; at 28.5 µM unless noted
# Outline: as §1
# [5] = High-throughput drug toxicity screening in the BPDCN cell line Gen2.2 (AID 1224824); conditions: Gen2.2 BPDCN cells; at 45.8 µM (top of the series) unless noted;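 also: cells exposed to compounds for 48 h before reading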
# Outline: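 CellTiter-Glo luminescence after 48 h compound exposure of Gen2.2 cells; percent activity set with DMSO as 100% and bortezomib (9.2 uM final) as 0%. Cells seeded at 500 per well, RPMI + 10% FBS, 37 °C.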
# [6] = High-throughput drug toxicity screening in the BPDCN cell line Cal-1 (AID 1224825); conditions: Cal-1 BPDCN cell viability, qHTS; at 45.8 µM (top of the series) unless noted
# Outline: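 Percent activity derived from CellTiter-Glo luminescence, scaling DMSO to 100% and 9.2 uM final bortezomib to 0%. BPDCN Cal-1 cells (500/well, RPMI plus 10% FBS) incubated with compounds 48 hours at 37C before reading.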
# [7] = qHTS assay for measurement of the activity of small molecule inhibitors on Zika virus induced Caspase-3 activity in human iPSC derived neural progenitor cells (hNPCs) (AID 1224857; active = well fitted curve in the direction sought with a large enough effect; an effect the other way counts as inactive or inconclusive; also: nearly all actives have a fitted effect of over 65% in size; also: potency is read from the fitted curve at half-maximal effect)
# Outline: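 After overnight (16–20 h) culture at 350 cells/well, hNPCs get compound, then ZIKV 2 FFU/cell one hour later. Six hours on, Caspase-Glo 3/7 is added and luminescence measured.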
# [8] = qHTS profiling for inhibitors of Plasmodium falciparum (3D7) proliferation (AID 743322);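 also: infected erythrocytes exposed to compound for 72 h before lysis; 100% = DMSO vehicle wells and 0% = 0.29 µM artemisinin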; conditions: P. falciparum 3D7 proliferation; at 28.7 µM (top of the series)
# Outline: as §1
# [9] = qHTS profiling for inhibitors of Plasmodium falciparum (DD2) proliferation (AID 743323); conditions: lower = more inhibition; at 28.7 µM (top of the series)
# Outline: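 Parasite DNA quantified by SYBR Green fluorescence (ex 485, em 535 nm) after saponin/Triton lysis and overnight dark incubation. Cultures: 0.3% parasitemia, 2.5% hematocrit, 72 h, 37 C; data scaled between DMSO and 0.29 uM artemisinin.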
# [10] = qHTS profiling for inhibitors of Plasmodium falciparum (HB3) proliferation (AID 743324; active = well fitted curve in the direction sought with a large enough effect; an effect the other way counts as inactive or inconclusive;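 also: 100% = DMSO vehicle wells and 0% = artemisinin-treated control wells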); conditions: Plasmodium falciparum HB3 blood-stage proliferation; at 28.7 µM (top of the series)
# Outline: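 SYBR Green fluorescence (485 ex/535 em) of lysed cultures, incubated overnight at room temperature in the dark, quantifies parasite DNA. Infected erythrocytes at 0.3% parasitemia and 2.5% hematocrit were exposed 72 h; values normalized to DMSO and 0.29 uM artemisinin controls.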
Compound,"parasite growth, % of DMSO control [1]","parasite growth remaining, % of DMSO control (lower = more inhibition) [2]","parasite growth, % of control (lower = inhibition) [3]","growth, % of control [4]","cell viability, % of control (lower = more cytotoxic) [5]",viability (% of control) [6],Potency [7],remaining parasite growth % (stronger effect = lower value) [8] [%],"activity, percent of control [9] [%]","remaining proliferation (% of control), lower = more inhibition [10] [%]"
COc1cc(O)c2c(c1)C(=O)c1cc(C)cc(O)c1C2=O,81.1% [at 9.64 µM],92.9% [at 9.64 µM],84.4% [at 9.64 µM],47.7% [at 9.64 µM],154% [at 23.2 µM],101% [at 23.2 µM],inactive,,,
CCC(=O)O[C@]1(C(=O)CO)CC[C@H]2[C@@H]3CCC4=CC(=O)CC[C@]4(C)[C@@H]3CC[C@@]21C,37.1%,93.6%,38.1%,31%,84.6%,81.8%,inactive,,,
CC1CCC(C(=O)N(c2cc(C#CC(C)(C)C)sc2C(=O)O)C2CCC(O)CC2)CC1 (configuration not stated),4.72%,54.5%,9.42%,3.91%,50.9%,92%,inactive,,,
COc1ccc(-n2c(C)c([N+](=O)[O-])c3ccc(O)cc32)cc1,80.7%,78.7%,45.7%,34.7%,46.7%,96.3%,inactive,,,
COc1ccc(C2CC(c3ccccc3)=NN2c2ccc(S(N)(=O)=O)cc2)cc1 (configuration not stated),50.4%,99.9%,,66%,76.6%,27.3%,inactive,23.3,40.1,19.1
COC(=O)N[C@H](C(=O)N1CCC[C@@H]1c1ncc(-c2ccc(-c3ccc(-c4cnc([C@@H]5CCCN5C(=O)[C@@H](NC(=O)OC)C(C)C)[nH]4)cc3)cc2)[nH]1)C(C)C,9.52%,9.13%,24.9%,14.2%,6.1%,28.7%,inactive,,,
CC(C)=CC[C@@H](O)C1=CC(=O)c2c(O)ccc(O)c2C1=O,3.69%,5.8%,4.13%,2.71%,5.88%,13.2%,inactive,,,
Nc1ncnc2ccccc12,84.9%,98.4%,82.3%,77%,145%,100%,inactive,,,
Nc1ncnc2c1nc(Cl)n2[C@@H]1O[C@H](CO)[C@@H](O)[C@@H]1O,187%,109%,43.2%,125%,6.19%,9.15%,inactive,,,
O=C(O)[C@H]1O[C@H](Oc2cc3oc(-c4ccccc4)cc(=O)c3c(O)c2O)[C@H](O)[C@@H](O)[C@H]1O,69.9%,89%,57.6%,96.3%,46.5%,105%,inactive,,,
CCN(CC)CCOc1ccc(C(=C(Cl)c2ccccc2)c2ccccc2)cc1,5.06%,9.72%,6.97%,9.51%,136%,50.6%,inactive,,,
Nc1ncnc2c1ncn2[C@@H]1O[C@H](CO)C[C@@H]1O,43.4%,56.1%,57.5%,79%,96.4%,39.8%,inactive,,,
CCOC(=O)C1=C(N)Oc2ccc(Br)cc2C1C(C#N)C(=O)OCC (configuration not stated),91.3%,95.8%,93.2%,107%,3.23%,9.05%,inactive,,,
CC[C@@H]1C=C(C)C[C@H](C)C[C@H](OC)[C@H]2O[C@@](O)(C(=O)C(=O)N3CCCC[C@@H]3C(=O)O[C@H](C(C)=C[C@@H]3CC[C@H](Cl)[C@H](OC)C3)[C@H](C)[C@@H](O)CC1=O)[C@H](C)C[C@H]2OC,27.5%,6.74%,17.3%,64.6%,12.7%,20.8%,inactive,,,
c1ccc2c(-c3cnn4cc(-c5ccc(N6CCNCC6)cc5)cnc34)ccnc2c1,4.34%,5.98%,6.79%,5.81%,3.03%,3.05%,inactive,-1.65,-0.291,
COc1ccc2c(Oc3ccc(NC(=O)c4c(C)n(CC(C)(C)O)n(-c5ccccc5)c4=O)cc3F)ccnc2c1,18.3%,60.9%,48.9%,13.8%,16.8%,13.4%,inactive,,,
CCNc1cc(NC2CCC(O)CC2)nc(Nc2ccc3c(ccn3Cc3ccccc3)c2)n1 (configuration not stated),4.9%,6.69%,15.2%,9.27%,21.8%,2.13%,inactive,,,
COc1ccc(-c2cc(=O)c3c(O)cc(O)cc3o2)cc1O,30.9%,44.4%,43.3%,67.5%,97.2%,16.3%,18.7 µM (active),,,
CC(=O)O[C@]1(C(C)=O)CC[C@@H]2[C@@H]3C[C@H](C)C4=CC(=O)CC[C@]4(C)[C@H]3CC[C@@]21C,24.9%,89%,22%,16.6%,75.1%,95.7%,inactive,,,
C=CCc1ccc(O)c(-c2ccc(O)c(CC=C)c2)c1,22.1%,75.6%,27.4%,3.7%,34.9%,21.1%,inactive,,,
CN(C)Cc1ccc(-c2nc3cccc4c3n2CCNC4=O)cc1,64%,100%,,97%,15.8%,4.01%,inactive,86.1,90,94
Cc1ccn(-c2ccc(-c3ncco3)cc2)c(=O)c1-c1ccc2nc(N)ncc2c1,21.1%,78.6%,56.7%,72.3%,316%,62.2%,inactive,,,
O=C(O)c1c(Cl)c(Cl)c(Cl)c(Cl)c1-c1c2cc(I)c(=O)c(I)c-2oc2c(I)c(O)c(I)cc12,83.8%,97.1%,80.2%,88.8%,96.1%,55.1%,inactive,,,
